Calls of active or inactive are those of the source.
Experiments:
[1] = E. coli DRC41 culture turbidity changes, primary screen, E. coli filamentation inducer project, strain DRC41, OD650, 48 h (AID 1152);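 further: E. coli MC1000 strain DRC41 lacking acrAB efflux pump and sulA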; conditions: E. coli DRC41 (acrAB sulA), higher = more signal, called active from +8 up or from −8 down
[2] = small-molecule binders of probe aLefty1, primary screen, biochemical, small-molecule microarray, 635/667 nm fluorescence (AID 1153); conditions: higher = more signal;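 further: score merges spot fluorescence with signal-to-noise ratio from the scanned slide images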
[3] = PSAC antagonists in infected red cells, primary screen, cell-based, P. falciparum Indochina, OD700, 1 h (AID 1154); conditions: P. falciparum Indochina infected RBC osmotic lysis, higher = more signal, called active from +8 up or from −8 down
[4] = PSAC antagonists in infected red cells, primary screen, cell-based, P. falciparum Indochina, OD700, 2 h (AID 1155);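 further: lysis reports solute entry through the parasite surface anion channel PSAC; channel blockers reduce lysis of infected cells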; conditions: P. falciparum Indochina infected erythrocytes, osmotic lysis OD700; higher = more signal, called active from +8 up or from −8 down
[5] = osmotic lysis modulators in infected erythrocytes, primary screen, PSAC antagonist project, cell-based, P. falciparum Indochina, OD700, 3 h (AID 1156); conditions: higher = more signal, called active from +8 up or from −8 down
[6] = PSAC antagonists in infected red cells, primary screen, cell-based, P. falciparum Indochina, OD700, 18 h (AID 1157); conditions: P. falciparum Indochina infected erythrocytes, osmotic lysis OD700, 18 h; higher = more signal, called active from +8 up or from −8 down
[7] = modulators of S6 phosphorylation in cells, primary screen, cell-based, A549, cytoblot, luminescence, serum-stimulated (AID 1158); conditions: A549 phospho-S6 cytoblot, 5 h, higher = more signal;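 further: serum-stimulated A549 lung adenocarcinoma cells; signal is phosphorylated S6 detected by cytoblot immunostaining with HRP secondary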
[8] = target: NADPH oxidase 2 (Homo sapiens) (UniProt P04839); test: NOX2-dependent H2O2 signal modulators, primary screen, NOX inhibitor project, cell-based, HEK293-NOX2, PMA-stimulated, Amplex Red fluorescence (AID 1159); conditions: 45 min, higher = more signal, called active from +8 up or from −8 down; further: test concentration not given here
[9] = target: NADPH oxidase 4 (Homo sapiens) (UniProt Q9NPH5); test: NOX4-dependent H2O2 signal modulators, primary screen, NOX inhibitor project, cell-based, HEK293-NOX4, tetracycline-induced, Amplex Red fluorescence (AID 1160); conditions: 45 min, higher = more signal, called active from +8 up or from −8 down
[10] = target: NADPH oxidase 5 (Homo sapiens) (UniProt Q96PH1); test: NOX5-dependent H2O2 signal modulators, primary screen, NOX inhibitor project, cell-based, HEK293-NOX5, Amplex Red fluorescence (AID 1161); conditions: HEK293-NOX5, ionomycin, 45 min, higher = more signal
[11] = A549 cell viability effects, profiling panel, calcein-AM fluorescence, 48 h, basal (AID 1162); conditions: higher = more signal; further: test concentration not given here
[12] = adipocyte viability effects, profiling panel, cell-based, 3T3-L1 adipocytes, calcein-AM fluorescence, 48 h, basal (AID 1163); conditions: 3T3-L1 adipocytes viability, higher = more signal; further: test concentration not given here
[13] = HepG2 cell viability effects, profiling panel, calcein-AM fluorescence, 48 h, basal (AID 1164); conditions: higher = more signal; further: test concentration not given here
[14] = MM1S cell viability effects, profiling panel, calcein-AM fluorescence, 48 h, basal (AID 1165); conditions: higher = more signal;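 further: viability of MM1S multiple myeloma cells under basal unstimulated conditions; test concentration not given here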
[15] = basal RPMI8226 viability, no added stimulus, profiling panel, cell-based, calcein-AM fluorescence, 48 h, PK04 Diversity Set (AID 1166); conditions: RPMI8226 myeloma viability, higher = more signal;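 further: cells grown under basal conditions without added stimulus; test concentration not given here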
[16] = basal HepG2 mitochondrial membrane potential changes, profiling panel, cell-based, JC-1 fluorescence, 24 h, 100 nL compound (AID 1167); conditions: higher = more signal; further: test concentration not given here
[17] = basal 3T3-L1 adipocyte mitochondrial potential changes, profiling panel, cell-based, JC-1 fluorescence, 3T3-L1 adipocytes, 24 h, 100 nL compound (AID 1168); conditions: JC-1 mitochondrial fluorescence, higher = more signal, called active from +8 up or from −8 down; further: test concentration not given here
[18] = basal RPMI8226 mitochondrial membrane potential changes, profiling panel, cell-based, JC-1 fluorescence, 24 h, 100 nL compound (AID 1169); conditions: RPMI8226 myeloma, JC-1 mitochondrial potential fluorescence, higher = more signal; further: test concentration not given here
[19] = basal MM1S mitochondrial membrane potential changes, profiling panel, cell-based, JC-1 fluorescence, 24 h, 100 nL compound (AID 1170); conditions: higher = more signal; further: test concentration not given here
[20] = A549 lung cancer cell viability effects, profiling panel, resazurin fluorescence, 24 h, PK04 Diversity Set (AID 1171); conditions: higher = more signal, called active from +8 up or from −8 down; further: test concentration not given here

NADPH oxidase 5 (Homo sapiens), sequence (Q96PH1 whole entry, looked up): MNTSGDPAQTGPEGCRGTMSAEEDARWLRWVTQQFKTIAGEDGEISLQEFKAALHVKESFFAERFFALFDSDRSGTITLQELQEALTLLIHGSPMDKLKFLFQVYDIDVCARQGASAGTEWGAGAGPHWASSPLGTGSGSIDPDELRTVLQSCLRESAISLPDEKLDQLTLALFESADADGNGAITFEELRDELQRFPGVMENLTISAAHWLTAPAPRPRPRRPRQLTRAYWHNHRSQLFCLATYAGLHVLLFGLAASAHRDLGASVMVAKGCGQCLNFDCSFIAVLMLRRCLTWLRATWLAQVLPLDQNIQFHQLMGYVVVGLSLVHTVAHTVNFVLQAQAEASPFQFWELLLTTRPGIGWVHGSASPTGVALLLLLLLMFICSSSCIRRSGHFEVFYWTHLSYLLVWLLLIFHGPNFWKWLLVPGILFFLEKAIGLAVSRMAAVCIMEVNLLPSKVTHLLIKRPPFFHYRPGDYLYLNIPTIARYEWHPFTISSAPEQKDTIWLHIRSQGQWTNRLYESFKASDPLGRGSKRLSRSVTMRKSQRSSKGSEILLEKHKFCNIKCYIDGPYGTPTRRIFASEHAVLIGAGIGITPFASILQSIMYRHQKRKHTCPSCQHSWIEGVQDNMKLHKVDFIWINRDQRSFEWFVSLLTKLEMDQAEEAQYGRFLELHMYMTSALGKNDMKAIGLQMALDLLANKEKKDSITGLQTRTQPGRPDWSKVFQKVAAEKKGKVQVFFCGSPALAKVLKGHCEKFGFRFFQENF
NADPH oxidase 2 (Homo sapiens), sequence (P04839 whole entry, looked up): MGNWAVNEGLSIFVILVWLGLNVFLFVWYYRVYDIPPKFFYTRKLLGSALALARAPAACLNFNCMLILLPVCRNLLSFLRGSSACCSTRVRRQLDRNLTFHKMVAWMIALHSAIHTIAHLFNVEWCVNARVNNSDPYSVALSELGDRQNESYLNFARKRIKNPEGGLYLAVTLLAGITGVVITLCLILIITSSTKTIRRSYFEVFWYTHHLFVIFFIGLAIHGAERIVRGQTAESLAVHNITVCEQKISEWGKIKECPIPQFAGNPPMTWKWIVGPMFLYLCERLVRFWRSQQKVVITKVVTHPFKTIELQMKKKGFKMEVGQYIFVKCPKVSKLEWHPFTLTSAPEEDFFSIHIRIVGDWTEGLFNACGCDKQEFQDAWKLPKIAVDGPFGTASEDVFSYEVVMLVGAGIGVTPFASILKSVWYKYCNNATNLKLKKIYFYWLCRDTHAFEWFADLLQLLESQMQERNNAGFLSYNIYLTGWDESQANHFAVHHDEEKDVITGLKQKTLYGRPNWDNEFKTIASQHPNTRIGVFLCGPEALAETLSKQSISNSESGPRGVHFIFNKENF
NADPH oxidase 4 (Homo sapiens), sequence (Q9NPH5 whole entry, looked up): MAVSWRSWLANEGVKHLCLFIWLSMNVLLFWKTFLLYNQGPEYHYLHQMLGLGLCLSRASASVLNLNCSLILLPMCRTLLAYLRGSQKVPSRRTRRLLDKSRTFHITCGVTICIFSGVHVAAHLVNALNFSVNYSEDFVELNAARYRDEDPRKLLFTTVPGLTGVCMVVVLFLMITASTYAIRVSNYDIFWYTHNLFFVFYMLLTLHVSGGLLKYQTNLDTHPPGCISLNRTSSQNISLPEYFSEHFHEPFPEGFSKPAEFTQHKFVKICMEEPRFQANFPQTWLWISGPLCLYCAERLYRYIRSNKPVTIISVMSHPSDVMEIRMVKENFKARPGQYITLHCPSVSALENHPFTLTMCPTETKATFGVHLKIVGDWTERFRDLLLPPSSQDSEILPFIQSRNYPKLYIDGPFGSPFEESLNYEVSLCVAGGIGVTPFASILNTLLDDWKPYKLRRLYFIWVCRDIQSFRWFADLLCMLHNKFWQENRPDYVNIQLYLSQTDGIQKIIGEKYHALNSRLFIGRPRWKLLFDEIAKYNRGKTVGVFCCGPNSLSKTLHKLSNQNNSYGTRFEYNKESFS

Structure (SMILES)	z-score [1]	composite z-score [2]	z-score [3]	z-score [4]	z-score [5]	z-score [6]	z-score [7]	z-score [8]	z-score [9]	z-score [10]	z-score [11]	z-score [12]	z-score [13]	z-score [14]	z-score [15]	z-score [16]	z-score [17]	z-score [18]	z-score [19]	z-score [20]
C=C[C@H](C)[C@@H](OC(=O)Nc1ccc(SC)cc1)c1ccc(O)c2ccccc12	-0.751 (inactive)	0.0942	27.7 (active)	9.84 (active)	2.51 (inactive)	1.31 (inactive)	1.23	-5.52 (inactive)	-1.45 (inactive)	0.894	-0.89	0.0148	-1.87	-2.68	-4.27	-3.23	-0.475 (inactive)	-0.934	-1.59	-0.774 (inactive)
COCCCNC(=O)[C@@]1(Cc2ccccc2CN=[N+]=[N-])N=C(c2ccc(OCCCO)cc2)O[C@H]1c1ccccc1CN=[N+]=[N-]	1.16 (inactive)	0.123	31.4 (active)	48.5 (active)	2.97 (inactive)	26.4 (active)	2.88	-3.05 (inactive)	-0.796 (inactive)	-1.91	-0.768	1.56	-0.983	-2.88	-3.94	1.57	2.31 (inactive)	-1.2	-2.64	-1.2 (inactive)
O=c1cccc(-c2ccccc2Cl)o1	-0.685 (inactive)	-0.456	0.298 (inactive)	0.585 (inactive)	-0.187 (inactive)	0.414 (inactive)	-0.767	0.182 (inactive)	-0.914 (inactive)	0.863	0.586	0.528	0.614	-1.04	0.0055	-0.98	-0.428 (inactive)	-0.103	0.304	-0.0719 (inactive)
CC(C)CCC[C@@H](C)[C@H]1CC[C@@]2(C)C3=C(CC[C@]12C)[C@@]1(C)CC[C@H](OC(=O)c2ccc(C(F)(F)F)nc2)C(C)(C)C1CC3 (stereo not given in full)	3.47 (inactive)	-0.155	-1.05 (inactive)	-0.693 (inactive)	0.103 (inactive)	-2.61 (inactive)	2.5	-0.971 (inactive)	0.129 (inactive)	0.933	0.351	0.806	0.717	0.18	0.79	0.726	-0.215 (inactive)	0.483	-0.263	-0.0879 (inactive)
CCOC(=O)C[C@H]1[C@H](OC(=O)c2ccc(C(=O)c3ccccc3)cc2)[C@@H](NC(=O)Cc2ccc(OC)cc2)c2cc(OCCCO)ccc2N1C(=O)c1ccc2ccccc2n1	0.378 (inactive)	0.131	3.85 (inactive)	1.05 (inactive)	-0.392 (inactive)	0.604 (inactive)	-0.0822	-1.03 (inactive)	0.492 (inactive)	1.53	1.33	-0.121	0.493	-0.854	-0.614	0.658	2.22 (inactive)	-0.234	0.567	-0.383 (inactive)
CCCCN1CC=CC23O[C@@H]4C=CCOC(=O)[C@@H]4[C@H]2C(=O)N(CCCCCCO)[C@@H]3C1=O (stereo not given in full)	-0.413 (inactive)	-0.195	2.08 (inactive)	0.393 (inactive)	1.09 (inactive)	0.405 (inactive)	0.133	1.09 (inactive)	-0.282 (inactive)	1.63	0.327	-1.36	0.215	0.546	0.569	-0.71	-0.228 (inactive)	0.76	-0.12	-0.499 (inactive)
O=C1NC(=O)C2C1C=CC(C(O)C1CC=CCC1)N2Nc1ccccn1 (stereo not given)	-0.629 (inactive)	-0.0172	-0.158 (inactive)	-0.0567 (inactive)	0.0677 (inactive)	0.288 (inactive)	-0.259	-2.27 (inactive)	-2.52 (inactive)	-1.61	-0.905	-0.635	1.06	0.0581	-0.362	-0.265	-0.147 (inactive)	-0.074	-0.642	-1.44 (inactive)
CN(C)CCCCCCNC(=O)[C@@H]1C[C@@H]2C(=O)N3CCC[C@H]3C(=O)N2[C@@H]1c1ccc(O)cc1	1.12 (inactive)	0.457	0.974 (inactive)	-1.24 (inactive)	1.09 (inactive)	-1.93 (inactive)	1.12	-0.245 (inactive)	-0.176 (inactive)	0.884	1.26	1.09	0.773	0.581	-0.586	1.06	0.342 (inactive)	-0.689	-0.78	-0.908 (inactive)
O=C1C2C=CC(C(O)c3c(F)cccc3Cl)N(Nc3ccccc3F)C2C(=O)N1c1ccccc1 (stereo not given)	-0.775 (inactive)	0.19	6.75 (inactive)	1.57 (inactive)	0.303 (inactive)	1.1 (inactive)	-0.514	-1.43 (inactive)	-4.43 (inactive)	-2.84	-0.505	-1.08	-0.257	0.278	-0.0072	-1.03	-0.217 (inactive)	-0.277	-0.298	-0.103 (inactive)

— PubChem BioAssay
